From PubChem
Glioma ERSR ind: qHTS for Inducers of the Endoplasmic Reticulum Stress Response (ERSR) in Human Glioma: qHTS. U87-MG GRP78 promoter luciferase reporter, 16 h. Potency, µM, hits mostly activators. 420,000 tested, 0.02% active. AID 602332, 2012; also: series mostly up to about 76 µM; nearly all actives have a fitted effect of over 35% in size
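ERSR induction read as luciferase luminescence (Bright-Glo, 10 min at room temperature) in stably transfected human U87-MG glioma cells exposed to compounds for 16 h, using GRP78 as sensor.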
CBFb RUNX1 block: qHTS Assay for Compounds Blocking the Interaction Between CBF-beta and RUNX1 for the Treatment of Acute Myeloid Leukemia; Runt-related transcription factor 1 (Homo sapiens) + Core-binding factor subunit beta …; AlphaScreen CBFb-His/RUNX1-biotin binding, biochemical; Potency, µM (highest dose often 59.8 µM), actives largely listed as inhibitors; 230,000 tested, under 10 active; AID 1477, 2009
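Compounds were screened at multiple concentrations against a preformed CBF-beta(His)/RUNX1(biotin) complex (30 nM of each) for 15 min at room temperature, followed by 90 min with nickel and streptavidin beads and AlphaScreen reading.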
Anesthetic bind: qHTS Assay for Identification of Novel General Anesthetics; Ferritin light chain (Equus caballus), P02791; apoferritin/1-aminoanthracene competitive binding, fluorescence; Potency, µM (titrated, usually from 77.5 µM), actives largely listed as inhibitors; 350,000 tested, 0.074% active; also: nearly all actives have a fitted effect of over 20% in size
Target sequence (P02791 2-175 limits assumed): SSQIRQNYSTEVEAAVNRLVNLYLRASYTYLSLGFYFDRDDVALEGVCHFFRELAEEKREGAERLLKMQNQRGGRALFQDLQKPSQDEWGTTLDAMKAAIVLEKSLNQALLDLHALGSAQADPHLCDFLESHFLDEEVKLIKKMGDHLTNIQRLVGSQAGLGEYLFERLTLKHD
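Read-out: endpoint 1-AMA fluorescence, excitation 380 nm and emission 535 nm, after compounds sit 10 min at room temperature with 10 uM horse-spleen apoferritin in 50% saturated 1-AMA/PBS. Values come from four-parameter Hill fits.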
Integrin act MD: qHTS for Activators of Integrin-Mediated Alleviation for Muscular Dystrophy | AID 624291, 2012 | Potency, µM (titrated, usually from 38.3 µM), most hits filed as activators | alpha7betagal myoblasts, beta-gal FDG fluorescence, 48 h | 350,000 tested, 0.064% active; also: nearly all actives have a fitted effect of over 60% in size
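Alpha7betagal+/- myoblasts (passage 13) were plated 16-24 hr, then exposed to compounds (1:260 dilution of DMSO stock) for 48 hours at 37C. After MPER lysis, β-galactosidase reporter activity was read as FDG fluorescence (ex 480/em 540) after 30 minutes.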
ClpP mod: qHTS Assay for Activators of ClpP; 340,000 tested, 1.9% active; Potency, µM (series often up to 57.5 µM); ATP-dependent Clp protease proteolytic subunit (Bacillus subtilis (strain 168)), P80244; purified B. subtilis ClpP, FRET peptide cleavage, 20 min; AID 651965, 2013; active = well fitted falling curve with a large enough effect; inconclusive = small, poorly fitted or top-dose-only effect; inactive = no such curve, though single readings can be large or run the other way; also: the source files actives as falling curves though it sought activators and does not explain the sign; nearly all actives have a fitted effect of over 65% in size
Target sequence (P80244 whole entry, looked up): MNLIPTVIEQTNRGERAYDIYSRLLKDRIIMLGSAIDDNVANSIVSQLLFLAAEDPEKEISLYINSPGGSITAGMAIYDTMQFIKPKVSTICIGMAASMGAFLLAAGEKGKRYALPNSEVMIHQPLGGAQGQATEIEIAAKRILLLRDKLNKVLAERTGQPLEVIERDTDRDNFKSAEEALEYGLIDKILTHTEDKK
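Buffer: 100 mM Tris/HCl pH8, 100 mM KCl, 0.05% low protease BSA, 2.5% glycerol, 0.01% Tween-20. ClpP 10 microg/mL final; 20 min RT; delta FRET normalized to ADEP and DMSO controls.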
N370S GC mod: qHTS Assay for Inhibitors and Activators of N370S glucocerebrosidase as a Potential Chaperone Treatment of Gaucher Disease | Lysosomal acid glucosylceramidase (Homo sapiens), P04062 | 330,000 tested, 0.092% active | N370S GC spleen homogenate, 4MU-glucoside fluorescence | Potency, µM (series often up to 59.4 µM), usual class: inhibitors | AID 2101, 2009
ClpP inh valid: qHTS Assay for Activators of ClpP: Hit Validation of Inhibitors; shares compounds with ClpP mod; purified B. subtilis ClpP, FRET-FV substrate cleavage, 20 min; Potency, µM (doses to about 57.5 µM), most hits filed as inhibitors; 470 tested, 40% active; also: nearly all actives have a fitted effect of over 70% in size
Of the large screens only hits and unclear results are named; the others gave an inactive call (follow-up assays come after a bar, where shown). The entries come from a sample that favours hits as a whole. Unless noted, calls follow the shape of the dose curve; as a rule, active = well fitted curve in the direction sought with a large enough effect; inconclusive = small, poorly fitted or top-dose-only effect, or another doubt; inactive = no such curve, though single readings can be large; an effect the other way counts as inactive or inconclusive.

Cc1cc2n(n1)C(c1cn(-c3ccccc3)nc1C)Nc1c(C)cccc1-2 (stereo not drawn)	ClpP mod 8.9µM, N370S GC mod inconclusive | ClpP inh valid 27µM
COc1ccc(-c2cc(C(=O)N3CCC3)c3ccccc3n2)cc1OC	ClpP mod 3.2µM (no result: CBFb RUNX1 block, Anesthetic bind) | ClpP inh valid inactive
Cc1ccc(NS(=O)(=O)c2cccc(C(=O)N3CCCCC3)c2)cc1	none (no result: CBFb RUNX1 block, Anesthetic bind, N370S GC mod) | ClpP inh valid inactive
O=C(Nc1ccc(Br)cc1)c1cc(-c2cccs2)nc2ccccc12	none (no result: CBFb RUNX1 block, Integrin act MD, N370S GC mod) | ClpP inh valid 24µM
CC(=O)NCCc1cc2cc(C)c(C)cc2[nH]c1=O	ClpP mod inconclusive
CN(CC(=O)O)c1ccc(/C=C2\C=Cc3ccccc32)cc1	none (no result: CBFb RUNX1 block, Anesthetic bind, Integrin act MD, N370S GC mod)
COc1ccc(-c2nc3ccc(C)cn3c2NCc2ccc3c(c2)OCO3)cc1	ClpP mod inconclusive
Cc1[nH]c2ccccc2c1C(c1c[nH]c2ccccc12)c1c(C)[nH]c2ccccc12	none (no result: CBFb RUNX1 block, Anesthetic bind, Integrin act MD, N370S GC mod)
CNc1nnc(-c2cccc(N(C)C)c2)s1	none | ClpP inh valid inactive
O=C(Nc1cccc(Br)c1)c1cc(S(=O)(=O)N2CCCCC2)c[nH]1	none (no result: CBFb RUNX1 block, Integrin act MD, N370S GC mod) | ClpP inh valid inactive
CCCOc1ccc2c(CC)cc(=O)oc2c1C	CBFb RUNX1 block inconclusive, ClpP mod inconclusive, N370S GC mod inconclusive
Cc1ccc(C(=O)Nc2cccc(-c3nc4ccccc4o3)c2)c(Cl)c1	none (no result: CBFb RUNX1 block, Integrin act MD, N370S GC mod) | ClpP inh valid inconclusive
COc1cc(-c2c(C#N)c(N)nc3c2CCCC3)ccc1O	none
c1ccc2c(N3CCOCC3)nc(N3CCOCC3)nc2c1	ClpP mod 3.2µM, N370S GC mod inconclusive | ClpP inh valid 24µM
Fc1cc(F)c2nc(Nc3nc4cc5c(cc4s3)OCO5)sc2c1	Glioma ERSR ind inconclusive, CBFb RUNX1 block inconclusive, ClpP mod 8.9µM | ClpP inh valid inconclusive
O=S(=O)(NCc1nnc2n1CCN(Cc1ccccc1Cl)CC2)c1ccccc1	none (no result: CBFb RUNX1 block, Anesthetic bind, Integrin act MD, ClpP mod, N370S GC mod)
COc1ccc(NC(=O)N2c3ccc(OC)cc3C(C)=CC2(C)C)cc1	none
O=C(Nc1nc(-c2cc3ccccc3o2)cs1)c1ccc(S(=O)(=O)N2CCCC2)cc1	none
CCCCCNC(=O)c1ccc2c(=O)n(CCOC)c(=O)[nH]c2c1	ClpP mod inconclusive
Cc1ccc(NC(=O)c2ccc(NC(=O)c3ccccc3)cc2)cc1C	N370S GC mod inconclusive (no result: CBFb RUNX1 block) | ClpP inh valid 24µM
CCN(CC)S(=O)(=O)c1cccc2c(N(C)C)cccc12	CBFb RUNX1 block inconclusive, ClpP mod 3.5µM | ClpP inh valid inactive
Cc1ccc(C(=O)Nc2ccc(Nc3ccccc3)cc2)cc1C	none (no result: CBFb RUNX1 block, Anesthetic bind, ClpP mod, N370S GC mod)
Cc1sc2ccccc2[n+]1CCCC[n+]1c(C)sc2ccccc21	none (no result: CBFb RUNX1 block, Anesthetic bind, Integrin act MD, N370S GC mod)
CN(C)S(=O)(=O)c1ccc(C(=O)Nc2nc(-c3cc4ccccc4o3)cs2)cc1	none | ClpP inh valid inactive
CC(C)=CCC/C(C)=C/CC/C(C)=C/CCC1(C)CCc2cc(O)ccc2O1 (stereo not drawn)	none (no result: Glioma ERSR ind, CBFb RUNX1 block, Anesthetic bind, Integrin act MD, N370S GC mod)
Cc1cccc(-c2nnc(NC(=O)c3cccs3)s2)c1	none
